From PubChem BioAssay AID2642 (Johns Hopkins Ion Channel Center, 2010)
Screen size: about 310,000 compounds; about 3,900 (1.3%) were called active.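 How the source made its calls: active means compounds whose thallium flux B-score, printed positive for inhibition, exceeds three library SD while starting fluorescence stays within three; inactive means the rest.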 The entries come from a sample that favours actives as a whole.

Each compound was assayed against Potassium voltage-gated channel subfamily KQT member 1 (Homo sapiens) (UniProt P51787) (assay: KCNQ1 potassium current blockers – cell-based, thallium flux, high-throughput, primary screen (AID 2642;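 further: channel opened by potassium depolarization with thallium stimulus after 20 min compound exposure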)). Conditions: CHO-K1 KCNQ1, FluxOR thallium flux fluorescence, at 10 µM; hits give high values.
Potassium voltage-gated channel subfamily KQT member 1 (Homo sapiens), sequence (P51787 whole entry, looked up): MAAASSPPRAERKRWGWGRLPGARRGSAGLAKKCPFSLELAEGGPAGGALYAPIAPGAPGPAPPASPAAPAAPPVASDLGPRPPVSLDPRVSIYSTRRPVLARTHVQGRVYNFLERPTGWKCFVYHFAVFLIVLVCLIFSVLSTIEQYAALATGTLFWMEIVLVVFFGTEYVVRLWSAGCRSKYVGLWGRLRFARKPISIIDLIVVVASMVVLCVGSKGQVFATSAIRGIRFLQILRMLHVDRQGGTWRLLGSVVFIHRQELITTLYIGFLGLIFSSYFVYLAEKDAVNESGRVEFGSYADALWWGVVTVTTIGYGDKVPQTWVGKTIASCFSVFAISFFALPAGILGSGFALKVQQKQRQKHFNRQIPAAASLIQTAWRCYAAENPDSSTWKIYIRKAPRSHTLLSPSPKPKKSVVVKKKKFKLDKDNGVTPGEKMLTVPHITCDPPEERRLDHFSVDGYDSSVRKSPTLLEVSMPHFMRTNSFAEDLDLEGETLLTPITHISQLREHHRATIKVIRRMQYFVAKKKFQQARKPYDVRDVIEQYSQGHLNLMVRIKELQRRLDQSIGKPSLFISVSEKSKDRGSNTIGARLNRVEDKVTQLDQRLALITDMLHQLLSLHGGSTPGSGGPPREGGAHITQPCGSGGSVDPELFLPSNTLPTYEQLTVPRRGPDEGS

SMILES | B-score
CCc1ccc(-c2nn(-c3ccccc3)cc2CSC(=N)N)cc1 | 14 (active)
Cc1cccc(NC(=S)NCc2ccc3[nH]c4c(c3c2)CCCC4)c1 | 6 (active)
S=C(Nc1cccnc1)Nc1ccccn1 | inactive
O=C1NC(=O)C(c2ccc(Cl)cc2)N1 (stereo not given) | inactive
COc1ccc(C2CC(=O)n3c(nc4ccccc43)S2)cc1OC (stereo not given) | inactive
CCC(=O)NC(Nc1nc2ccc(C)cc2s1)(C(=O)OC)C(F)(F)F (stereo not given) | inactive
CC1Cc2ccccc2N1S(=O)(=O)c1c(N)n(C)c(=O)n(C)c1=O (stereo not given) | inactive
O=C(COC(=O)/C(=C/c1cccs1)c1cccs1)NCc1ccccc1Cl | 7 (active)
COc1ccc(NC(=O)COc2ccc(C(=O)c3ccc(F)cc3)cc2)cc1S(N)(=O)=O | inactive
Cc1cc(C)n2nc(C(=O)OC(C)C(=O)c3cc(C)c(C)cc3C)nc2n1 (stereo not given) | inactive
COc1ccc(S(=O)(=O)N2CCN(C)CC2)c(C)c1 | inactive
O=C(Nc1cccnc1)c1cc2cc(Br)ccc2oc1=O | inactive
CC(C)(C)n1nnnc1C(c1cccs1)N(Cc1cccnc1)CC1CCCO1 (stereo not given) | inactive
CC(=O)Nc1ccc(S(=O)(=O)Nc2ccc(-c3ccc4nnc(C)n4n3)cc2)cc1 | inactive
CCN1CCN(CCNC(=O)c2ccc3c(c2)NC(=O)/C(=C\c2ccc(OC)c(OC)c2)S3)CC1 | inactive
FC(F)(F)c1cccc(NC(=S)Nc2cccc(Cl)c2)c1 | 18 (active)
O=C(c1cc(-c2ccco2)nc2ccccc12)N(Cc1nnc(-c2ccc(Cl)cc2)o1)C1CC1 | inactive
COc1ccc(C(=O)N2CCc3cc(OC)c(OC)cc3C2c2cccc([N+](=O)[O-])c2)cc1 (stereo not given) | 7 (active)
O=S(=O)(c1ccccc1)N1CCc2ccccc21 | inactive
COCCSc1nnc(NC(=O)c2cc(OC)c(OC)cc2[N+](=O)[O-])s1 | inactive
COc1cc2c3c(c1)/C(=C1/SC(=S)NC1=O)C(=O)N3C(C)(C)C=C2C | inactive
CN(C)Cc1ccccc1C1(O)c2ccccc2CSc2ccccc21 (stereo not given) | 7 (active)
CCN1CCN(C(=O)CN(C)S(=O)(=O)c2ccc3ccccc3c2)CC1 | inactive
N#Cc1c(/N=C/N2CCCC2)oc(-c2ccccc2)c1-c1ccccc1 | 7 (active)
CCC(=O)N1CCC(C(N)=O)(N2CCCCC2)CC1 | inactive
COc1ccc(N2CC(C(=O)N[C@@H](C)C(=O)N3CCCCC3)CC2=O)cc1 (stereo not given in full) | inactive
COc1ccc(C)cc1NC(=O)CCC(=O)Nc1nnc(C(F)(F)F)s1 | inactive

SMILES | B-score
CC(C)N(C(=O)c1ccc(-c2ccccc2F)cc1)C(C)C | inactive
COc1ccc(-c2cc(C(F)(F)F)nc(NCc3cccnc3)n2)cc1 | inactive
Cc1occc(=O)c1OCc1ccc(F)cc1 | inactive
CCC(=O)Nc1nc(C)c(C(=O)Nc2cccc(Cl)c2)s1 | inactive
CN(C)/C=C(/C(=O)c1ccc(Cl)cc1)S(=O)(=O)c1ccccc1 | inactive
CC(=O)Nc1cccc(NC(=O)c2ccc3c(c2)CCN3S(C)(=O)=O)c1 | inactive
COC(=O)c1ccc(NCC(=O)c2ccccc2)cc1 | inactive
CC(C)[C@H](NC(=O)N1CCn2c1nc1ccccc12)C(=O)NCc1ccc2c(c1)OCO2 | inactive
CC1CCC2(CC1)NC(=O)N(CC(=O)c1cccn1C)C2=O (stereo not given) | 7 (active)
CN(c1ccc(OCC(=O)O)cc1)S(=O)(=O)c1ccc2ccccc2c1 | inactive
Cc1ccc(N(CC(=O)Nc2cccc(N(C)S(C)(=O)=O)c2)S(C)(=O)=O)cc1 | inactive
COc1ccccc1CNC(=O)C1Cc2ccccc2C(=O)O1 (stereo not given) | inactive
Cn1nc(-c2ccccc2)c(CSc2cccc(Cl)c2)c1Cl | 6 (active)
O=C(Nc1ccncc1)Nc1ccc(F)cc1 | inactive
C=CCn1c(-c2ccc3[nH]c(C)c(C)c3c2)n[nH]c1=S | inactive
Cc1csc(NC(=O)C2=COCCO2)n1 | inactive
O=C(NCC1CCCO1)c1cc(-c2ccccc2)nc2ccccc12 (stereo not given) | inactive
CCCCNCc1ccc(SC)cc1 | inactive
Cc1cc(C)c(NC(=S)N2CCCC2C(=O)O)c(C)c1 (stereo not given) | inactive
COc1cc(CC(=O)Nc2nc(-c3ccc(F)c(F)c3)cs2)cc(OC)c1OC | inactive
Cc1ccccc1OCC(=O)Nc1ccc2c(c1)ncn2C | inactive
CN1C(=O)c2cccc3c(N)ccc(c23)C1=O | inactive
CCOC(=O)c1cnc(SC)nc1Sc1ccc(Cl)cc1Cl | 6 (active)
CC(C)(CCl)C(=O)Nc1ccc(Sc2ccc(F)cc2)cc1 | 9 (active)
Cc1ccc(NC2=C(Cl)C(=O)OC2OC(=O)c2ccccc2C)cc1 (stereo not given) | inactive
Cc1ccc2nc(Nc3ccccc3)cc(C)c2c1 | inactive
Cc1ccc(NC(=S)Nc2ccc(F)cc2)cc1 | inactive

SMILES | B-score
CCOc1ccc(S(=O)(=O)N2CCN(C(=S)NCC3CCCO3)CC2)cc1 (stereo not given) | inactive
COc1cccc(NC(C)=[N+](C)CCNS(=O)(=O)c2ccc(Cl)cc2)c1 | 6 (active)
CN(C)N(C)C(=O)C(O)(c1ccccc1)c1ccccc1 | inactive
CCCN1C(=O)C(Cc2nc3ccccc3c(=O)n2-c2ccccc2)c2cc(C)ccc21 (stereo not given) | inactive
COC(=O)c1ccc(/C=C2/C(=O)Oc3ccccc32)cc1 | inactive
COc1ccc(NC(=O)C(CC(C)C)NC(=O)C2CCC(C)CC2)cc1 (stereo not given) | inactive
Cc1cccc(CN2CCC(n3nccc3NC(=O)c3ccccc3C)CC2)n1 | inactive
COc1cccc(OCCCN2CCCCCC2)c1 | inactive
O=C(Nc1ccc(Cl)cc1)Nc1ccc(Oc2cccnc2)nc1 | 8 (active)
Fc1cc(Br)ccc1NC(=S)Nc1cccnc1 | 7 (active)
Cc1ccc(NC(=O)COc2ccc(-n3ccnc3)cc2)cc1Cl | inactive
CCCCN(CC)CCNC(=O)CCNC(=O)Cn1ccc2ccccc2c1=O | inactive
CC1=C(C)CC(C(=O)NNC(=O)c2ccccc2O)C(C(=O)O)C1 (stereo not given) | inactive
CC(C)C(=O)Nc1ccc2c(c1)oc1ccccc12 | inactive
COc1ccccc1C(c1nnnn1CC1CCCO1)N1CCN(c2ccccc2)CC1 (stereo not given) | inactive
COc1ccc(C(=O)NC2CC(C)(C)Cc3c2cnn3-c2ccccc2C)o1 (stereo not given) | inactive
Cc1ccccc1OCC(=O)Nc1ccc(N2CCN(C(=O)C(C)C)CC2)c(Cl)c1 | 6 (active)
N#CC1=C(SCc2ccccc2)NC(=O)C(C#N)C12CCCC2 (stereo not given) | inactive
CC(=O)Nc1ccc(N2CCOCC2)c(C(=O)Nc2cccc(C)c2)c1 | inactive
CCc1ccc(NC(=O)CCNS(=O)(=O)c2cccs2)cc1 | inactive
Cc1ccccc1NC(=O)NCC1CCN(Cc2cccc(Cl)c2)CC1 | inactive
O=C(Nc1ccccc1)N1CCN(C(=O)Nc2ccccc2)CC1 | inactive
C#CCCOC(=O)N1C2=NC(C(=O)OC)=C(C(=O)OC)[C@@H]3N(C)c4ccc(OC)cc4[C@]23C[C@H]1C(=O)OC | inactive
COc1ccc(Nc2ncnc3sc(C)cc23)cc1 | inactive
Cc1ccc(OCC(=O)Nc2ccccc2C(=O)NC2CC2)cc1C | inactive
O=C(N/N=C/C=C/c1ccccc1)C1CC1(c1ccccc1)c1ccccc1 (stereo not given) | inactive
Cc1ccc2c(Cl)c(C(=O)Nc3nn[nH]n3)sc2c1 | inactive

SMILES | B-score
Cc1cc(C(=O)CCC(=O)NNC(=O)c2ccccc2O)c(C)s1 | 6 (active)
O=C(N/N=C/c1c[nH]c2ccccc12)c1ccccc1O | inactive
CCOC(=O)C1=C(C)Nc2sc(C(=O)c3ccc(Br)cc3)c(N)c2C1c1ccc(C(=O)OC)cc1 (stereo not given) | 8 (active)
Cc1cc(=O)n2nc(N3CCCC(C(=O)NCc4ccc(Cl)cc4)C3)sc2n1 (stereo not given) | inactive
CCNC(=S)N(CCN(CC)CC)Cc1cc2cc3c(cc2[nH]c1=O)OCO3 | inactive
Cc1ccccc1N1CCN(S(=O)(=O)c2ccc3ccccc3c2)CC1 | inactive
CCc1ccc(-c2cc(C(=O)NCc3ccco3)c3ccccc3n2)s1 | 6 (active)
COc1ccc(C2NC(=O)C(=O)/C2=C(\O)c2ccc(Cl)cc2)cc1OC (stereo not given) | inactive
Cc1cc(C(F)(F)F)nn1-c1nc(-c2ccco2)cc(C(F)(F)F)n1 | inactive
COC(=O)c1ccccc1NC(=S)NC(=O)c1ccccc1F | inactive
COc1cccc(NC(=O)CN(C)C(C)C(=O)Nc2ccc(C#N)cc2)c1 (stereo not given) | inactive
CCc1nc(N2CCN(C(C)=O)CC2)c2c3c(sc2n1)CCCC3 | inactive
CC1Cc2ccccc2N1S(=O)(=O)c1ccc(Cl)nc1 (stereo not given) | inactive
Cc1ccc(NS(=O)(=O)c2ccc(C(C)(C)C)cc2)cn1 | inactive
COC(=O)CNC(=O)c1cc(-c2ccncc2)nc2ccccc12 | inactive
S=C(NCc1ccc(Cl)cc1)NC12CC3CC(CC(C3)C1)C2 | 11 (active)
O=C(Nn1c(SCc2ccc([N+](=O)[O-])cc2)nc2ccccc2c1=O)c1ccc(F)cc1 | 9 (active)
NC1=NC2(CCCCC2)N(c2ccc(F)cc2F)C(N)=N1 | inactive
CC1CC(=S)Nc2ccccc2N1Cc1ccccc1 (stereo not given) | inactive
CCOC(=O)c1cc2sccc2n1Cc1ccc(C#N)cc1 | inactive
O=C(COC(=O)[C@H](Cc1ccccc1)NC(=O)c1cccs1)Nc1cc(F)ccc1F | 6 (active)
CC12CN(NC(=O)c3ccc(Cl)cc3)C3(C#N)CC1CCC23C (stereo not given) | inactive
COc1ccc(NC(=O)C2=CC(c3ccc(OC)c(OC)c3)=NS(=O)(=O)N2C)cc1 | inactive
NC(=O)C1CCN(C(=O)CC2C(=O)NCCN2Cc2cccc(Oc3ccccc3)c2)CC1 (stereo not given) | inactive
